The source made the active and inactive calls. Calls come from the whole dose curve; as a rule, active = well fitted curve in the direction sought with a large enough effect in the repeat runs; inconclusive = weak or mixed curves; inactive = flat fitted curve, though single readings scatter.
% is set by controls: 0 for no effect and ±100 for the full control effect.

This assay in a line: qHTS assay to test for compound auto fluorescence at 535 nm (green) in HEK293 cells (AID 720680). As to conditions: green autofluorescence 485/535 nm; series mostly up to 91.3 µM. For orientation: Quantitative high-throughput screening tests each substance at several concentrations.
Take `Cc1c([N+](=O)[O-])c(C)c([N+](=O)[O-])c(C(C)(C)C)c1[N+](=O)[O-]`: the compound was called inactive.

For `N#CC(C#N)=NNc1cccc(Cl)c1`, the compound was called inactive.

Take `Brc1ccc(Oc2ccc(Br)cc2Br)c(Br)c1`: the compound was called inactive.

Take `CCOP(=O)(Sc1ccccc1)Sc1ccccc1`: the result was inactive.

As to `c1ccc2c(c1)cc1ccc3cccc4ccc2c1c34`, the call was inactive.

As for `Oc1cc(Cl)cc(Cl)c1`, the compound was classed as inactive.

Turning to `CC(=O)[O-].CC(=O)[O-].CC(=O)[O-].[Cr+3]`, the compound was classed as inactive.

For the compound `Cc1cc2c3c(c1)C(c1ccccc1)=N[C@@H](NC(=O)c1ccncc1)C(=O)N3CC2`, the result was inactive.

Consider `COc1ccc2[nH]cc(CCN(C(C)C)C(C)C)c2c1`, for which the compound was classed as inactive.

In the case of `O=C1C2(Cl)C3(Cl)C4(Cl)C(Cl)(Cl)C5(Cl)C3(Cl)C1(Cl)C5(Cl)C24Cl` (stereo unspecified), the compound was called inactive.

In the case of `CC(C)N(C(=O)CCl)c1ccccc1`, the outcome was inactive.

For the compound `CCNc1nc(NC(C)C(C)C)nc(SC)n1` (stereo unspecified), the outcome was inactive.

As to `CCCN`, the outcome was inactive.

In the case of `CC(=O)[O-].CC(=O)[O-].CC(=O)[O-].[Sb+3]`, the fluorescence, % of fluorescein is 0.0079% [at 3.72 µM] (inactive).

On to `Nc1cc(Cl)ccc1Cl`, for which the result was inactive.

For the compound `CN1CCc2cc3c(cc2C1O)OCO3` (stereo unspecified), the outcome was inactive.

For the compound `NC1CCC(CC2CCC(N)CC2)CC1` (stereo unspecified), the compound was called inactive.

On to `COP(=O)(OC)O/C(=C\Cl)c1cc(Cl)c(Cl)cc1Cl`, for which the call was inactive.

As to `CCCC[N+]1(C)CCCC1` (tested in a mixture with another compound), the call was inactive.

As for `c1ccc2nc(N3CCNCC3)ccc2c1`, the compound was classed as inactive.

Take `CCCCN(CCCC)C(=S)[S-].CCCCN(CCCC)C(=S)[S-].[Ni+2]`: the compound was called inactive.

For the origin of these results see PubChem BioAssay (Tox21).
